PubChem BioAssay
“And” between values parts separate entries of the source, which are not always exact repeats. Equal entries are not always repeated. Records with an inconclusive call do not appear. The source made the active and inactive calls.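 The calls were made as follows, unless noted: active = normalized viability below 100% at a tested concentration; inactive = the rest.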

How the values were obtained:
[1] = viability loss in pontine glioma line – cell-based, SU-DIPG-XVII, MIPE5.0, CellTiter-Glo, qHTS, dose response (AID 1347060; cut-off not given, nearly all actives have AC50 up to about 26 µM;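 also: cells exposed to compound for 48 hours before viability readout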); details: CellTiter-Glo ATP luminescence
[2] = viability loss in pontine glioma line – cell-based, SU-DIPG-XIII, MIPE4.0, CellTiter-Glo, qHTS, dose response (AID 1347061; cut-off not given, nearly all actives have AC50 up to about 37 µM;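 also: cells exposed to compound for 48 hours before readout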); details: CellTiter-Glo ATP luminescence
[3] = viability loss in pontine glioma line – cell-based, SU-DIPG-IV, MIPE4.0, CellTiter-Glo, qHTS, dose response (AID 1347063; cut-off not given, nearly all actives have AC50 up to about 30 µM;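 also: compound exposure lasted 48 hours before the viability readout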); details: CellTiter-Glo ATP luminescence
[4] = viability loss in pontine glioma line – cell-based, SU-DIPG-XXV, MIPE5.0, CellTiter-Glo, qHTS, dose response (AID 1347065; cut-off not given, nearly all actives have AC50 up to about 26 µM;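 also: cells exposed to compound for 48 hours before ATP readout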); details: CellTiter-Glo ATP luminescence
[5] = compounds altering HSF1 focus formation in cells – imaging, Selleck Cancer Library (AID 1347162; in the data active = plate-normalised HSF1 focus index below about 0.46); details: human cells, HSF1 nuclear foci imaging, at 10 µM; SSMD: measured here: HSF1 foci SSMD mean; cell count: measured here: cell number; plate-normalised HSF1 focus index: stronger effect = lower value
[6] = drug combination growth inhibition, ovarian cancer – cell-based, oncology-focused library, rucaparib conditional, profiling panel (AID 1508598); details: patient-derived ovarian cancer cells, CellTiter-Glo viability, 144 h, stronger effect = lower value
[7] = growth inhibition, single agent or in combination, cell-based, chromothripsis tumors, cisplatin or BGB combos (AID 1671449; in the data active = inhibition above about 80%;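 also: cells exposed for 96 hours; 0% = vehicle DMSO and 100% = killing by high DMSO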); details: LFS_MB_P medulloblastoma cells
[8] = growth inhibition, single agent and combos, cell-based, chromothripsis tumors, cisplatin or BGB combos (AID 1671450; in the data active = inhibition above about 80%;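 also: cells exposed to compound for four days; 0% = vehicle DMSO and 100% = cell killing by high DMSO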); details: HDN33 neuroblastoma cells, stronger effect = higher value
[9] = growth inhibition, single agents and combos, ICB984, cell-based, cisplatin or BGB combos, synergistic combos for chromothripsis tumors (AID 1671451; call rule not given here;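 also: cells exposed for 96 hours before readout; 0% = vehicle DMSO and 100% = killing by high DMSO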); details: ICB984 medulloblastoma cells, drug combinations, stronger effect = higher value
[10] = growth inhibition, single agents and combos, HTB85, cell-based, BGB or cisplatin IC20 combos, synergistic combos for chromothripsis tumors (AID 1671453; in the data active = inhibition above about 80%;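 also: cells exposed for 96 hours before readout; 0% = vehicle DMSO and 100% = high DMSO killing control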); details: HTB85 osteosarcoma cells, drug combinations, stronger effect = higher value
[11] = growth inhibition, MDA-MB-436, cell-based, BGB or cisplatin combos, synergistic combos for chromothripsis tumors (AID 1671458; call rule not given here;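 also: cells exposed for 96 hours; 0% = vehicle DMSO and 100% = killing by high DMSO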); details: MDA-MB-436 breast carcinoma growth inhibition, drug combinations, stronger effect = higher value
[12] = BT084 cell growth, single and combined drugs, ICGC_MB145, cisplatin and BGB IC40 combos (AID 1671461; in the data active = inhibition above about 80%;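 also: cells exposed to drugs for 96 hours; 0% = vehicle DMSO and 100% = high DMSO full killing control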); details: BT084 medulloblastoma cells, drug combinations, stronger effect = higher value
[13] = RCMB18 cell growth, single agent and combined, cisplatin and BGB IC40 combos (AID 1671462; in the data active = inhibition above about 80%;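 also: cells exposed to compound for four days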); details: RCMB18 medulloblastoma cells, stronger effect = higher value

**Q.** Which results are given for C[C@@H]1CN(CC(=O)Nc2ccc3c(c2)Cc2cccc(-c4cc(=O)cc(N5CCOCC5)o4)c2S3)C[C@H](C)O1?
**A.** AC50 [1]: 23.5 µM (active); outcome [2]: inactive; AC50 [3]: 13.2 µM (active); AC50 [4]: 18.6 µM (active); SSMD [5]: 2.96; cell count [5]: 6620; plate-normalised HSF1 focus index [5]: 1.15 (inactive); viability ([6]; at 0.000305 µM, OCI-C5x cells, with rucaparib 10 µM, 100% = cells with rucaparib alone): 106% (inactive); viability ([6]; at 0.000305 µM, OCI-C5x cells, without rucaparib): 116% (inactive); viability ([6]; at 0.000305 µM, OCI-P5x cells, with rucaparib 20 µM, 100% = cells with rucaparib alone): 111% (inactive); viability ([6]; at 0.000305 µM, OCI-P5x cells, without rucaparib): 119% (inactive); viability ([6]; at 0.00122 µM, OCI-C5x cells, with rucaparib 10 µM, 100% = cells with rucaparib alone): 108% (inactive); viability ([6]; at 0.00122 µM, OCI-C5x cells, without rucaparib): 123% (inactive); viability ([6]; at 0.00122 µM, OCI-P5x cells, with rucaparib 20 µM, 100% = cells with rucaparib alone): 108% (inactive); viability ([6]; at 0.00122 µM, OCI-P5x cells, without rucaparib): 121% (inactive); viability ([6]; at 0.00488 µM, OCI-C5x cells, with rucaparib 10 µM, 100% = cells with rucaparib alone): 112% (inactive); viability ([6]; at 0.00488 µM, OCI-C5x cells, without rucaparib): 129% (inactive); viability ([6]; at 0.00488 µM, OCI-P5x cells, with rucaparib 20 µM, 100% = cells with rucaparib alone): 108% (inactive); viability ([6]; at 0.00488 µM, OCI-P5x cells, without rucaparib): 108% (inactive); viability ([6]; at 0.0195 µM, OCI-C5x cells, with rucaparib 10 µM, 100% = cells with rucaparib alone): 113% (inactive); viability ([6]; at 0.0195 µM, OCI-C5x cells, without rucaparib): 128% (inactive); viability ([6]; at 0.0195 µM, OCI-P5x cells, with rucaparib 20 µM, 100% = cells with rucaparib alone): 104% (inactive); viability ([6]; at 0.0195 µM, OCI-P5x cells, without rucaparib): 108% (inactive); viability ([6]; at 0.0781 µM, OCI-C5x cells, with rucaparib 10 µM, 100% = cells with rucaparib alone): 110% (inactive); viability ([6]; at 0.0781 µM, OCI-C5x cells, without rucaparib): 127% (inactive); viability ([6]; at 0.0781 µM, OCI-P5x cells, with rucaparib 20 µM, 100% = cells with rucaparib alone): 107% (inactive); viability ([6]; at 0.0781 µM, OCI-P5x cells, without rucaparib): 109% (inactive); viability ([6]; at 0.313 µM, OCI-C5x cells, with rucaparib 10 µM, 100% = cells with rucaparib alone): 106% (inactive); viability ([6]; at 0.313 µM, OCI-C5x cells, without rucaparib): 132% (inactive); viability ([6]; at 0.313 µM, OCI-P5x cells, with rucaparib 20 µM, 100% = cells with rucaparib alone): 102% (inactive); viability ([6]; at 0.313 µM, OCI-P5x cells, without rucaparib): 98.9% (active); viability ([6]; at 1.25 µM, OCI-C5x cells, with rucaparib 10 µM, 100% = cells with rucaparib alone): 101% (inactive); viability ([6]; at 1.25 µM, OCI-C5x cells, without rucaparib): 138% (inactive); viability ([6]; at 1.25 µM, OCI-P5x cells, with rucaparib 20 µM, 100% = cells with rucaparib alone): 91.6% (active); viability ([6]; at 1.25 µM, OCI-P5x cells, without rucaparib): 93.8% (active); viability ([6]; at 5 µM, OCI-C5x cells, with rucaparib 10 µM, 100% = cells with rucaparib alone): 106% (inactive); viability ([6]; at 5 µM, OCI-C5x cells, without rucaparib): 132% (inactive); viability ([6]; at 5 µM, OCI-P5x cells, with rucaparib 20 µM, 100% = cells with rucaparib alone): 76.3% (active); viability ([6]; at 5 µM, OCI-P5x cells, without rucaparib): 81.8% (active); inhibition ([7]; at 0.5 µM, stronger effect = higher value): -5.76% (inactive) and -8.68% (inactive); inhibition ([7]; measured here: combination with BGB IC20, at 0.005 µM): 12.1% and -26.9%; inhibition ([7]; measured here: combination with BGB IC40, at 0.005 µM): 76.1% and -29.5%; inhibition ([7]; measured here: combination with BGB IC40, at 0.05 µM): -11.7% and -51.5%; inhibition ([7]; measured here: combination with cisplatin, at 0.5 µM, stronger effect = higher value): 39.6% and -32.3%; inhibition ([7]; measured here: combination with cisplatin, at 5 µM, stronger effect = higher value): -23.3% and -90%; inhibition ([8]; BGB combo, at 5 µM): 2.05% and 13.3%; inhibition ([8]; at 0.5 µM): -17.5% (inactive) and -12.8% (inactive); inhibition ([8]; cisplatin combo, at 5 µM): -12.4% and 5.9%; inhibition ([8]; measured here: with BGB IC20 combination, at 0.5 µM): -16.8% and -1.93%; inhibition ([8]; measured here: with cisplatin IC20 combination, at 0.5 µM): -12.5% and -11.1%; inhibition ([8]; single agent, at 5 µM): -33.9% and 16.4%; inhibition ([9]; BGB IC20 combo, at 0.005 µM): 4.72% and 10.1%; inhibition ([9]; BGB IC40 combo, at 0.005 µM): -39.9% and -9.84%; inhibition ([9]; BGB IC40 combo, at 0.05 µM): 3.85% and -15.8%; inhibition ([9]; at 0.5 µM): -19.3% (inactive) and -37.2% (inactive); inhibition ([9]; cisplatin combo, at 0.05 µM): -0.996% and -20%; inhibition ([9]; cisplatin combo, at 0.5 µM): -20.2% and -42.2%; inhibition ([9]; cisplatin combo, at 5 µM): 2.43% and -58.6%; inhibition ([9]; measured here: 5 uM single agent, at 5 µM): -28.1% and -5.43%; inhibition ([10]; at 0.5 µM): -24.8% (inactive) and -13.9% (inactive); inhibition ([10]; measured here: with BGB IC20, at 0.5 µM): -22.3% and -11.4%; inhibition ([10]; measured here: with BGB IC20, at 5 µM): -3.78% and 16.9%; inhibition ([10]; measured here: with cisplatin IC20, at 0.5 µM): -22.4% and -22.3%; inhibition ([10]; measured here: with cisplatin IC20, at 5 µM): 1.95% and -37.3%; inhibition ([10]; single agent, at 5 µM): -2.38% and 8.59%; inhibition ([11]; at 0.5 µM): -6.48% (inactive) and -14.8% (inactive); inhibition ([11]; measured here: BGB combination, at 0.5 µM): -1.79% and -20.6%; inhibition ([11]; measured here: BGB combination, at 5 µM): 17.7% and 3.62%; inhibition ([11]; measured here: cisplatin combination, at 0.5 µM): -20.7% and -21.7%; inhibition ([11]; measured here: cisplatin combination, at 5 µM): 7.96% and -7.31%; inhibition ([12]; at 0.5 µM): -1.92% (inactive) and -6.86% (inactive); inhibition ([12]; cisplatin combination, at 0.5 µM): -3.42% and -23.5%; inhibition ([12]; cisplatin combination, at 5 µM): -136% and -3.01%; inhibition ([12]; measured here: BGB IC40 combination 0.05 uM, at 0.05 µM): -6.42% and -21%; inhibition ([12]; single agent, at 5 µM): 4.22% and -18.6%; inhibition ([13]; at 0.5 µM): 1.57% (inactive) and -21.5% (inactive); inhibition ([13]; cisplatin combo, at 5 µM): -0.721% and -71.8%; inhibition ([13]; measured here: BGB IC40 combination, at 0.05 µM): 9.68% and -19.2%; inhibition ([13]; measured here: combination with cisplatin, at 0.5 µM): -13.6% and -9.04%; inhibition ([13]; single agent, at 5 µM): 36.4% and -12.2%
